The values below come from PubChem BioAssay (NCI).

About 83,000 compounds went through this panel and 20% of them were active in at least one assay; those are over-represented in the sample as a whole.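 Single-concentration screen, 48 h exposure, 96-well plates. Endpoint: percent growth. Below 10 = active.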 Values without a mark were called inactive. The source made the active and inactive calls.

For the assay, the system named is COLO 205 colon. Briefly: NCI-60 one-dose screen, 48 h (100 = growth as untreated, 0 = no growth, -100 = all killed). The note with it: 10 µM unless noted. How it is done:
Cells are grown in 96 well plates and exposed to the test compound for 48 hours. Compounds are tested at a single concentration, which is 10^-5 M for most compounds. The reported endpoint is percent growth (GI% or GIPRCNT), where numbers from 0 - 100% represent growth inhibition, and numbers from -100% - 0 represent cell death. For example, a value of 40 represents 60% growth inhibition. A value of 0 means no net growth occurred over the course of the experiment. A value of -40 indicates 40% of cells at the beginning of the experiment died by the end of the experiment. A value of -100 means all cells are dead at the end of the experiment.
NCI-60 Human Tumor Cell Lines Screen was performed using the standard one-dose NCI protocol, which is described in more detail at https://dtp.cancer.gov/discovery_development/nci-60/default.htm.
Compounds with GIPRCNT values below 10 were considered active. Activity score was based on GIPRCNT using the following formula: […]
Score is 0 for GIPRCNT values of 100 or above, 50 for GIPRCNT values of 0, and 100 for GIPRCNT values of -100.
As to `Cn1cc(-c2nonc2-c2cn(C)c3ccc(F)cc23)c2ccccc21`, the growth is 5.23% (active). As for `COc1ccc(/C=C/C(=O)c2cc(O)ccc2O)cc1`, the figure is 99%; as for `Cc1ccc2oc(=O)cc(C3c4ccc([nH]4)C(c4cc(=O)oc5ccc(C)cc45)c4ccc([nH]4)C(c4cc(=O)oc5ccc(C)cc45)c4ccc([nH]4)C(c4cc(=O)oc5ccc(C)cc45)c4ccc3[nH]4)c2c1` (stereo not given), -80.6% (active); as for `NC(=NCCCOc1ccc(Cl)cc1)Nc1ccc(Cl)cc1`, -65.6% (active). To `CCn1c(O)c(/C=N/NC(=O)C(C)c2ccc(CC(C)C)cc2)sc1=S` (stereo not given) belongs 15.3%. To `COC(=O)c1ccc(NC(=O)c2ccc(-c3cccc([N+](=O)[O-])c3)o2)cc1` belongs 108%. `COc1ccc(-n2nc(C)c3c(Nc4ccc(NC(=O)Nc5ccc(Cl)c(C(F)(F)F)c5)cc4)ncnc32)cc1`: the growth is -23.6% (active). As for `Cn1c(NCCc2ccc(O)c(O)c2)nc2c1c(=O)n(Cc1ccc(Br)cc1)c(=O)n2C`, the figure is 50.5%; as for `O=C1/C(=C/c2ccc(OCCCOc3ccc(Cl)cc3)cc2)N=C2SCCCN12`, 78.2%; as for `O=C(O)c1c(=O)cccc2ssc12`, -45.7% (active). As for `O=S(=O)(Nc1ccc(Cl)c(F)c1)c1ccc(-c2cnc(C3CC3)o2)cc1`, the figure is 1.76% (active). As to `CC(C)C[C@@H](NC(=O)[C@@H](Cc1ccccc1)NC(=O)c1cnccn1)B1Oc2ccc(C[C@H](NC(=O)[C@H](Cc3ccc4c(c3)OB([C@@H](CC(C)C)NC(=O)[C@@H](Cc3ccccc3)NC(=O)c3cnccn3)O4)NC(=O)[C@@H](N)CC3CCC4OB([C@@H](CC(C)C)NC(=O)[C@@H](CC5CCCCC5)NC(=O)C5CNCCN5)OC4C3)C(=O)NCCCC[C@@H]3NC(=O)[C@@H](Cc4ccccc4)NC(=O)[C@H](CC(=O)O)NC(=O)CNC(=O)[C@H](CCCNC(=N)N)NC3=O)cc2O1` (stereo not given in full), the growth is -72.6% (active). To `COc1cc2nc(N3CCCC3)nc(NCC3CCCCC3)c2cc1OC` belongs -86.2% (active); to `CC[N+](CC)=c1sc2c(s1)C(c1ccc(Cl)cc1)Oc1ccc(Cl)cc1-2` (stereo not given), -69.6% (active). As for `Oc1cccc(-c2nc(N3CCOCC3)c3c4c(sc3n2)CCCC4)c1`, the figure is 103%; as for `CC(C)(CCCN=C(N)Nc1ccc(Cl)cc1)c1ccc(F)cc1`, -54% (active). In the case of `O=C(Cc1ccc(/C=C/C(=O)c2ncc[nH]2)cc1)Nc1ccccc1`, the growth was 45.5%. As for `Nc1ccc(-c2cc3c(Nc4ccc(Oc5cccc(C(F)(F)F)c5)c(Cl)c4)ncnc3s2)cc1`, the figure is 91.3%; as for `CCN1CCN(c2nc(NCCCNc3ccnc4cc(Cl)ccc34)c3ccccc3n2)CC1`, -22.9% (active); as for `Cn1cc(-c2nonc2-c2c[nH]c3ccc(F)cc23)c2cccnc21`, 96.5%. To `NC(=NCCCOc1ccc(Cl)cc1)Nc1ccc(C(F)(F)F)cc1` belongs -67.1% (active); to `CC(=O)c1cc2c(N)c(C(=O)Nc3cccc(F)c3C)sc2nc1C`, 74.3%; to `O=c1nc2oc3ccc4ccccc4c3cc-2s1`, 30.4%. `O=C1c2ccccc2C(=O)c2c1ccc1[nH]c(-c3cccs3)nc21`: the growth is 103%. As for `CCCOc1cc2ccccc2cc1C(=O)Nc1nc(NC)c2c(ccc3nccc32)[nH]1`, the figure is -76.2% (active). Take `NC(=O)c1cc(Cl)ccc1NC(=O)/C=C/c1ccccc1`: the growth was -43.3% (active). To `N#Cc1nnn(-c2ccc(S(N)(=O)=O)cc2)c1NC(=O)CCl` belongs 110%; to `C=C(C)C(=O)Nc1ccc(NC(C)C)cc1`, 148%. As for `CCOC(=O)c1c(CN2CCN(C)CC2)nc2ccc(Cl)cc2c1-c1ccccc1`, the figure is 97%; as for `O=C(COc1cccc(/C=C2\COc3ccccc3C2=O)c1)Nc1nccs1`, 87.3%; as for `CC(C)(C)c1cc(C(C)(C)C)cc(S(=O)(=O)Nc2cc3ccccc3cc2C(=O)NCCN)c1`, -85.6% (active). As for `Cn1ccnc1C(=O)/C=C/c1ccc(CC(=O)Nc2ccccc2)cc1`, the figure is 4.76% (active); as for `Oc1ccc(N=Cc2ccccc2O)cc1`, 120%; as for `COCCNc1ccc2c3c(cccc13)C(=O)N(CCN(C)C)C2=O`, 6.86% (active). Turning to `COc1cc(/C=C/C(=O)Nc2cccnc2Nc2ccc(F)cc2)cc(OC)c1OC`, the growth is 113%. As for `COC(=O)c1ccc(Cn2cnc3c(N)ncnc32)cc1`, the figure is 109%. As for `CCOC(=O)c1sc(Nc2ccc(Cl)cc2)nc1C`, the figure is 11%; as for `Fc1ccc(CNc2cccc3[nH]c(C(F)(F)F)nc23)cc1`, 102%. Turning to `COc1ccc(-c2cc(C(=O)N=Nc3c(O)[nH]c4ccc(Br)cc34)no2)cc1`, the growth was 114%. As for `COc1ccc(-c2nc3cc(C(=O)Nc4cc(OC)c(OC)c(OC)c4)ccc3n2C2CCCCC2)cc1`, the figure is 110%.
